DAX1 inh-1: inhibitors of human orphan nuclear receptor DAX1 (NR0B1); P51843; HEK293 Gal4-DAX1 luciferase reporter, luminescence; inhibition, % at 6.75 µM; AID 504766; 340,000 tested, 0.99% active;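 active = inhibition above the mean over all tested compounds plus 3 SD, cut at about 4.2% in these data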;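 note: inhibition shows as a rise in luminescence from relieved DAX1 repression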
Target sequence (P51843 207-470 limits assumed): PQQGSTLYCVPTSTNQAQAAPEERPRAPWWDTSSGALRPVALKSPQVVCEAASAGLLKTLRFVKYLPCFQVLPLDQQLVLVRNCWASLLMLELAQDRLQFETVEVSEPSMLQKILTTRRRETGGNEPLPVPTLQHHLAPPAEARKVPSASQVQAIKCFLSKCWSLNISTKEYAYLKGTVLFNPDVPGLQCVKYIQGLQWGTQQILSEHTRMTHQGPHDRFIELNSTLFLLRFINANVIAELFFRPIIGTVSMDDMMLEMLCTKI
hgDAF-12 ag: activates the H. glycines DAF-12 receptor ligand-binding domain. 370,000 tested, 1.8% active. activation, % at 6.8 µM. AID 687014. HEK293 GAL4-hgDAF12 UAS-luciferase reporter, agonist luminescence; normalized to butyrate control;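 active = activation above a cutoff set at the mean of all screened compounds plus 3 SD, cut at about 10% in these data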
hcDAF-12 act: activates DAF-12 receptor from parasite H. contortus. HEK293 hcDAF-12 lit1-tk-luc reporter, luminescence; 0% DMSO, 100% Δ7-dafachronic acid. activation, % at 6.8 µM. 370,000 tested, 1.4% active;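 active = activation above the mean of all tested compounds plus 3 SD, cut at about 5.5% in these data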
DAX1 inh-2: inhibitors of DAX1 repression of SF-1 activated StAR promoter; inhibition, % at 6.8 µM; AID 652010; HEK293T StAR-luciferase reporter, SF-1/DAX-1 repression relief; 370,000 tested, 1.1% active;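 active = inhibition above the mean over all tested compounds plus 3 SD, cut at about 3.6% in these data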;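 note: higher inhibition means more luminescence from relief of DAX-1 repression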
ssDAF12 agonist: activates DAF-12 receptor from parasite S. stercoralis; HEK293 ssDAF-12/GRIP1 lit1-tk-luc reporter, luminescence; % of 3 µM dafachronic acid response; activation, % at 6.8 µM; 370,000 tested, 1% active;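 active = activation above the mean over all tested compounds plus 3 SD, cut at about 0.9% in these data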
Numbers stand for hits; - = inactive; . = no result shown. In the library only some 4.1% were active in any assay of this set; here they are far more common.

SMILES | DAX1 inh-1 | hgDAF-12 ag | hcDAF-12 act | DAX1 inh-2 | ssDAF12 agonist
COc1ccc2c(c1)CC/C(=C\c1ccc(C)o1)C2=O | 4.9 | - | - | - | -
CC(C)(C)c1ccc(C(=O)N2CCC2(C)C(=O)NCCC#N)cc1 (centres undefined) | . | - | - | - | -
CN(C)c1cc[n+](CC(=O)N2c3ccccc3Sc3ccccc32)cc1 | - | - | - | - | -
COc1cc(C(C)=O)ccc1OCC(O)CN(CCO)Cc1ccccc1 (centres undefined) | 7.2 | - | - | - | -
COC(=O)[C@]12C[C@H](CC(=O)N3CCC(c4ccccc4)CC3)C(=O)N(CCc3ccc(OC)c(OC)c3)C1=C[C@H](C1CCCC1)O[C@@H]2C | . | - | - | - | -
O=C(COC(=O)/C=C/c1ccc(Cl)cc1)NC1CC1 | - | - | - | - | -
COc1ccccc1NC(=O)C(=O)N/N=C/c1cccs1 | - | - | 6.2 | - | -
Cc1c(C#N)c(N=CN(C)C)c(C(=O)c2ccccc2)n1-c1ccccc1 | - | - | - | - | -
COc1cc(O)sc1C=Nc1ccc(Cl)cc1Cl | - | - | - | - | 1.1
CC(C)CC(=O)Nc1ccc(S(=O)(=O)Nc2nccs2)cc1 | - | - | - | - | -
CCCn1nnc2c(=O)oc3ccccc3c21 | - | - | - | - | -
CC(C)(C)c1ccc(C(=O)NC(=S)N2CCCCCC2)cc1 | - | - | - | - | -
Cc1ccccc1CN1CCCCC(NC(=O)c2cccc(C(F)(F)F)c2)C1=O (centres undefined) | . | - | - | - | -
CCn1cc(CN2CCN(Cc3ccccc3)C(CCO)C2)c2ccccc21 (centres undefined) | 4.2 | - | - | - | -
Cc1ccc2nc(-c3cccc(N)c3)[nH]c2c1 | - | - | - | - | -
Cc1nc2ccccc2nc(C)c1=NOCc1ccc(C#N)cc1 | - | 11.4 | - | - | -
CNC(=S)NNC(=O)c1sccc1C | - | - | - | - | -
Cc1cc(OCC(=O)OCC(=O)NC2CCS(=O)(=O)C2)ccc1Cl (centres undefined) | - | - | 5.9 | - | -
Nc1nc(SCc2ccccc2)cc(SCc2ccccc2)n1 | - | 12 | - | - | -
Cc1cccc(/C=C(\c2nc3ccccc3[nH]2)S(=O)(=O)c2ccccc2)c1 | - | - | - | - | -
Cc1cc2c(c(C)c1CCO)C(=O)[C@H](C)C2 | 4.7 | - | - | - | -
c1ccc(CCc2nc3ccccc3[nH]2)cc1 | - | 13 | - | - | -
C[C@H]1CN([C@@H](C)CO)C(=O)CCCn2cc(nn2)CO[C@@H]1CN(C)C(=O)NC1CCCCC1 | . | - | - | 4.1 | -
CN1CCn2cnc(C(=O)NCCCCCNC(=O)OC(C)(C)C)c2C1=O | - | - | - | - | -
COc1ccc(/C=C2\CCc3c2nc2ccccc2c3C(=O)O)cc1OC | - | - | - | 4.3 | -
SMILES | DAX1 inh-1 | hgDAF-12 ag | hcDAF-12 act | DAX1 inh-2 | ssDAF12 agonist
COc1ccccc1CCn1cnc(-c2cccc(Br)c2)c1C(C)C | . | - | - | - | -
O=C(Cn1cc(C(F)(F)F)ccc1=O)N1CCc2ccccc2C1 | - | - | - | - | 1.0
COc1ccccc1/C=N/NC(=O)c1ccc2c(c1)OCO2 | 4.3 | - | - | - | -
C#CCOC(=O)C[N+](C)(C)CC#Cc1ccccc1 | 8.6 | - | - | - | -
C[C@H](CO)N1C[C@H](C)[C@H](CN(C)S(=O)(=O)c2ccc(F)cc2)Oc2ncc(Br)cc2C1=O | - | - | - | - | -
Cn1c(CC(=O)Nc2ccc(Cl)c(Cl)c2)nnc1SCC(=O)NCc1ccccc1 | - | - | - | - | -
Cc1ccc(-c2nc3cc(N)ccc3o2)c(C)c1 | - | 12 | - | - | -
COc1ccc2c(c1)C1=NN(/C(C)=C\C(C)=O)C(c3ccccc3)C1CC2 (centres undefined) | - | - | - | - | -
CCN1C(=O)[C@H]2[C@@H](c3ccc(-c4ccc(Cl)c(Cl)c4)cc3)N[C@@](Cc3ccccc3)(C(=O)OC)[C@H]2C1=O | - | - | - | - | -
CC1CCN(C(=O)COC(=O)C23CC4CC(CC(O)(C4)C2)C3)CC1 | - | - | - | - | -
CCN(C(=O)COC(=O)CNC(=O)C1CCCCC1)c1ccccc1 | - | - | - | - | 1.0
Cc1cc(C)cc(N(CC(=O)Nc2ccc(-c3nc4ccc(C)cc4s3)cc2)S(C)(=O)=O)c1 | - | - | - | - | -
Cc1ccc(C2(c3noc(CN(C)CCCN4CCOCC4)n3)CCCC2)cc1 | . | - | - | - | -
Cc1ccc2nc(CCc3ccc(N)cc3)[nH]c2c1 | - | 11 | - | - | -
O=C(Nc1ccc(Oc2ccccc2)cc1)C1CCN(c2nnc(-n3cccc3)s2)CC1 | . | - | - | - | -
CCCNC(=O)C1CC(=O)N(c2ccc(OCc3ccc(F)cc3)cc2)C1 (centres undefined) | - | 12.9 | 5.9 | - | -
CCCSc1nc2c(cnn2-c2ccccc2)c(=O)n1N | - | 13 | 5.8 | - | -
O=c1oc(Nc2ccccc2F)nc2ccccc12 | - | - | - | - | -
CSc1nsc(SCC(=O)Nc2ccc(O)c(C(=O)O)c2)n1 | - | - | - | - | -
Cc1ccc(C(=O)N/N=C\c2sccc2C)cn1 | - | - | - | - | -
CCCCN1C(=O)C(CC(=O)NCCc2ccccn2)CC(C(=O)N2CCOCC2)=C1C (centres undefined) | - | - | - | - | -
C/C(=N\Nc1ccc(Cl)c(C(=O)O)c1)c1ccc[nH]1 | - | - | 6.4 | - | -
CN(C)c1ccc(/C=N/NC(=O)CN2CCCCC2)cc1Br | - | - | - | - | 1.3
COc1ccc(Cc2c(-c3ccccc3)nc3c(C)cc(Br)cn23)c(C)c1 | . | - | - | - | -
COCc1c(C(=O)OCC(=O)NCc2ccco2)oc2ccccc12 | - | - | - | - | -
SMILES | DAX1 inh-1 | hgDAF-12 ag | hcDAF-12 act | DAX1 inh-2 | ssDAF12 agonist
O=C(N/N=C\c1cn[nH]c1-c1ccccc1)c1cccs1 | - | 12.5 | - | - | -
COc1cccc(/C=C2\SC(N)=NC2=O)c1OS(=O)(=O)c1ccccc1 | - | - | - | - | 1.1
C[C@H](CO)N1C[C@H](C)[C@@H](CN(C)Cc2ccc3c(c2)OCO3)Oc2cc(Br)ccc2S1(=O)=O | - | - | - | - | -
Cc1cc(N/N=C/c2ccncc2)nc2ccccc12 | - | - | - | 3.9 | -
CCOc1c(Br)cc(/C=C2/SC(=O)N(CC(=O)N3CCCC3)C2=O)cc1OC | - | - | - | - | -
Cc1cc(C)c(C)c(S(=O)(=O)N2CCC(C(=O)NCCCN3CCOCC3)CC2)c1C | - | - | - | - | -
Cc1ccc(/C=N/NC(=O)c2ccco2)cc1 | . | 12 | - | - | -
Cc1ccc(-c2[nH]c3ccccc3c2SCCN)cc1 | - | - | 6.0 | - | 1.2
O=C(N/N=C\c1cn[nH]c1-c1ccccc1)c1cccnc1 | - | - | - | - | -
CSc1nnc(NC(=O)C2CCCCC2)s1 | - | - | - | - | -

Screening data as filed in PubChem.
